Assay outcomes: PubChem BioAssay, Sanford-Burnham Center for Chemical Genomics
In the library only some 28% were active in any assay of this set; here they are far more common.
PTK2B oligo ant = antagonists of human Pyk2 oligomerization. Q14289. Q293 cells, Pyk2 FERM NanoBiT luminescence; active compounds read low. z-score (the deposit names both 25 µM and 10 µM). 99,000 compounds, 0.83% hits;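 active = Z-score of -3 or lower, scaled per plate to the spread of control and sample wells; inactive = z-score above -3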;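 also: negative z-score means lost luminescence so less FERM oligomerization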
CYP2C9 inh = human CYP2C9 inhibition; CYP2C9 Supersomes, luciferin-H conversion, luminescence; inhibition, % at 5 µM; P11712; 96,000 compounds, 20% hits;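 active = blocking of liver enzyme CYP2C9 beyond about 50% at 5 µM, limit read from the data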
CYP2C19 inhib = human CYP2C19 inhibition | inhibition, % at 5 µM | CYP2C19 Supersomes, luciferin-H EGE luminescence, 30 min | P33261 | 96,000 compounds, 21% hits;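 active = CYP2C19 inhibition above a set limit at 5 µM in the primary screen, cut at about 50% in these data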;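 also: plate controls were negative control wells for no effect and 2.5 mM tranylcypromine positive control for full effect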
CYP2C19 act = cytochrome P450 2C19 (human) activation; P33261; recombinant CYP2C19, luciferin-H EGE luminescence; active compounds read high; 0 = fully inhibited enzyme, 1 = untreated enzyme; activation factor at 5 µM; 96,000 tested, under 10 active;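 active = activation factor of at least 2 at 5 µM in the primary screen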;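 also: 0 = wells with 2.5 mM tranylcypromine and 1 = vehicle-only wells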
CYP2C9 act = activators of human CYP2C9; P11712; recombinant CYP2C9, luciferin-H conversion, luminescence; active compounds read high; factor 1 = untreated enzyme, 0 = blocked; activation factor at 5 µM; 96,000 compounds, 1.4% hits; AID 1024;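 active = activation factor of 2 or more for CYP2C9 at a 5 µM dose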;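 also: 0 = sulfaphenazole-blocked wells and 1 = vehicle-only wells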
Numbers without * were called inactive; / = no result given.

SMILES | PTK2B oligo ant | CYP2C9 inh | CYP2C19 inhib | CYP2C19 act | CYP2C9 act
Cn1c(COc2ccccc2)nnc1SCC(=O)NCc1ccccc1 | 2 | 9 | 8 | 0.9 | 0.9
Cn1cc(C(=O)NC2CCCCCCC2)c(=O)c2cc(S(=O)(=O)N3CCCC3)ccc21 | -1.1 | 84* | 6 | 0.9 | 0.2
c1ccc(N2CCN(c3cnc4ccccc4n3)CC2)cc1 | -0.55 | 5 | 51* | 0.5 | 1
CC(CN1CCOCC1)OC(=O)c1cccc(Br)c1 (stereo unspecified) | 0.27 | -1 | 60* | 0.4 | 1
O=C(CC1C(=O)OCN1C(=O)OCc1ccccc1)OCC(=O)c1ccccc1 (stereo unspecified) | -0.22 | 25 | 28 | 0.7 | 0.8
COC(=O)CNc1nc(-c2cccnc2)nc2ccccc12 | -1.8 | 56* | 24 | 0.8 | 0.4
CC(C)OC(=S)N/C(=N\S(=O)(=O)c1ccccc1)c1ccccc1 | -0.08 | 61* | 32 | 0.7 | 0.4
COc1cc(Nc2ccccc2Cl)c([N+](=O)[O-])nc1[N+](=O)[O-] | -0.57 | 8 | 81* | 0.2 | 0.9
COc1ccc(C)cc1S(=O)(=O)N(C)CC(=O)NC1CC1 | -0.16 | 14 | 3 | 1 | 0.9
Cc1ccc(N2C(=O)C3ON(c4ccccc4)C(c4ccncc4)C3C2=O)c(C)c1 (stereo unspecified) | 1.9 | 95* | 100* | 0 | 0
COc1ccc(OCc2nnnn2-c2ccccc2)cc1 | -0.67 | 21 | 69* | 0.3 | 0.8
Cc1ccc2c3c1C1(C(=O)N3C(C)(C)CC2C)C(C#N)=C(N)Oc2cc(O)ccc21 (stereo unspecified) | -1.4 | 89* | 70* | 0.3 | 0.1
Cc1ccc(CNC(=O)CN(C)S(=O)(=O)c2cccc3nsnc23)cc1 | 0.69 | 24 | 59* | 0.4 | 0.8
N/C(=N\OC(=O)CCCCCN1C(=O)c2ccccc2C1=O)c1ccccc1 | -0.43 | 27 | 6 | 0.9 | 0.7
Cn1c2ccccc2c2cc(C(=O)N3CCOCC3)sc21 | 0.21 | -148 | 24 | 0.8 | 2.5*
Cc1ccc(-n2nnnc2SCC(=O)NCCC2=CCCCC2)c(C)c1 | -1.8 | 80* | 71* | 0.3 | 0.2
CC(=O)Nc1ccc(NC(=O)CSc2nnc(-c3ccccc3)n2Cc2ccc3c(c2)OCO3)cc1 | -1.3 | 30 | 25 | 0.8 | 0.7
CC(NC(=O)c1ccco1)c1cccc2ccccc12 (stereo unspecified) | -0.55 | / | / | / | /
CCC1CCc2c(sc(NC(=O)CSc3nc(-c4ccco4)cc(C(F)(F)F)n3)c2C#N)C1 (stereo unspecified) | 1.3 | 89* | 69* | 0.3 | 0.1
CCCOc1ccc(NC(=O)CC2C(=O)N(C)C(=S)N2Cc2cccs2)cc1 (stereo unspecified) | -1.3 | / | / | / | /
COCCn1c(SCC(=O)Nc2ccc(Cl)c(S(=O)(=O)N(C)C)c2)nc2ccccc21 | -2.4 | 87* | 27 | 0.7 | 0.1
Cc1cccc(Nc2nc(N)nc(CN3CCN(c4ccccc4)CC3)n2)c1 | -0.15 | 67* | 53* | 0.5 | 0.3
Clc1cc2nc3ccccn3c2cc1Cl | -1.4 | -1 | 17 | 0.8 | 1
CCOc1ccc(NS(=O)(=O)c2ccc(OCC(=O)N3CCCC3)cc2)cc1 | 0 | 6 | 2 | 1 | 0.9
CCOC(=O)c1cnn(-c2ccccc2)c1NC(=O)c1ccc(C)cc1 | -0.11 | 25 | 27 | 0.7 | 0.7
SMILES | PTK2B oligo ant | CYP2C9 inh | CYP2C19 inhib | CYP2C19 act | CYP2C9 act
COC(=O)c1ccccc1NC(=O)COC(=O)c1ccc(C)c(NC(=O)c2ccco2)c1 | -2.9 | 75* | 57* | 0.4 | 0.3
O=C(c1cccs1)N1N=C(c2ccccc2)CC1c1ccccc1 (stereo unspecified) | -1.1 | 95* | 68* | 0.3 | 0.1
O=C(NCCC1=CCCCC1)C(=O)NCC(c1ccco1)N1CCN(c2ccc(F)cc2)CC1 (stereo unspecified) | 0.67 | / | / | / | /
COc1cccc(C(=O)N2CCCc3ccccc32)c1 | -0.05 | 10 | 87* | 0.1 | 0.9
COc1ccc(N=C2C(=Nc3ccc(OC)cc3)N(c3ccc(OC)cc3)C(=S)N2c2ccccc2)cc1 | -0.42 | 78* | 4 | 1 | 0.2
CCc1ccc(OCC(=O)NCCOc2ccccc2)cc1 | 0.9 | 50* | 30 | 0.7 | 0.5
Cc1cc(C)c(NC(=O)C2CCCN2C(=O)NC2CCCCC2)c(C)c1 (stereo unspecified) | -0.55 | / | / | / | /
O=C(Cn1cnc2ccccc2c1=O)NCCC(=O)N1CCN(c2ccccc2)CC1 | 1.3 | 31 | -3 | 1 | 0.7
COc1ccc(C(C(C(=O)c2cccs2)N2CCOCC2)N2CCOCC2)cc1OC (stereo unspecified) | -0.27 | -2 | 6 | 0.9 | 1
O=C(CSCc1cccc(Cl)c1)N/N=C/c1ccc(OCC(=O)N2CCCCC2)cc1 | -3.4* | 57* | 59* | 0.4 | 0.4
O=C(NC1(C(F)(F)F)NC(=O)N(Cc2ccccc2)C1=O)c1cccnc1 (stereo unspecified) | -1.2 | 33 | 23 | 0.8 | 0.7
CC(C)c1ccc(NC(=O)Nc2cc3sccc3n2C)cc1 | / | 8 | 8 | 0.9 | 0.9
O=C(Cn1c(=O)oc2ccccc21)N1CCN(c2ccc(N3CCOCC3)nn2)CC1 | / | -10 | 4 | 1 | 1.1
Cc1cccc(C)c1-n1c(C)cc(/C=N/NC(N)=S)c1C | -0.24 | 93* | 91* | 0.1 | 0.1
CCn1c2ccccc2c2cc(NC(=O)CCCN3C(=O)CCC3=O)ccc21 | -0.19 | -89 | 49 | 0.5 | 1.9
O=C(c1ccncc1)N(Cc1ccco1)Cc1cc2ccccc2[nH]c1=O | -0.21 | 93* | 99* | 0 | 0.1
COc1nc(N/N=C/c2ccc(C)cc2)nc(N2CCCCC2)n1 | -1.4 | / | / | / | /
O=C1/C(=N/n2cnnc2)c2ccccc2N1Cc1ccccc1 | / | 26 | 63* | 0.4 | 0.7
COc1ccc(Cl)cc1NC(=O)Nc1ccc(Br)cn1 | 0.38 | -6 | -8 | 1.1 | 1.1
COc1ccc(S(=O)(=O)N2CCSC2c2ccccc2)cc1 (stereo unspecified) | 0.14 | -62 | 99* | 0 | 1.6
COc1cccc(OC)c1C(=O)Nc1ccccc1C(=O)N1CCOCC1 | 1.2 | -8 | -3 | 1 | 1.1
O=C(C1c2ccccc2C(=O)N2CCc3ccccc3C12)N1CCN(Cc2ccccc2)CC1 (stereo unspecified) | 0.51 | 3 | -2 | 1 | 1
Cc1cccc2cc(C#N)c(NCCNS(=O)(=O)c3ccc4c(c3)OCCO4)nc12 | 0.35 | 57* | 53* | 0.5 | 0.4
Cc1nnc(SCC(=O)Nc2nc(-c3ccccc3)cs2)n1N | -0.01 | -6 | -2 | 1 | 1.1
O=C(COC(=O)c1cccs1)NCc1ccc2c(c1)OCO2 | 0.44 | 69* | 78* | 0.2 | 0.3
Cc1c(NS(=O)(=O)c2ccccc2)c(=O)n(-c2ccccc2)n1C | 0.51 | 22 | 53* | 0.5 | 0.8
Cc1ccc(NC(=O)CCSc2ccccn2)cc1 | 0.06 | / | / | / | /
CC(NC(=O)C(NC(=O)C1CCCN1C(=O)OC(C)(C)C)C(C)C)C(N)=O (stereo unspecified) | 1.3 | / | / | / | /
CCOC(=O)C1CCCN(CC(=O)NC2=Nc3ccccc3N=C(C)C2c2ccccc2)C1 (stereo unspecified) | -0.61 | 91* | 90* | 0.1 | 0.1
